Data reported in PubChem BioAssay (NCATS).
Results filed as inconclusive are left out. Activity calls are given as the source filed them. Calls follow the shape of the dose curve; as a rule, active = well fitted inhibition curve with a large enough effect; inconclusive = small, poorly fitted or top-dose-only effect; inactive = flat fitted curve, though single readings scatter.

Key:
P93_24 = assay: qHTS profiling for inhibitors of Plasmodium falciparum proliferation (AID 504749);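 also: 0% = DMSO vehicle and full inhibition = artemisinin control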; conditions: P. falciparum in erythrocytes, SYBR Green DNA, 72 h; series mostly up to 28.7 µM
Outline: (§1)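 SYBR Green fluorescence (ex 485 nm, em 535 nm) reports parasite DNA after 72 h compound exposure of infected red cells at 0.3% parasitemia, 2.5% hematocrit; signal normalized to 0.29 uM artemisinin and vehicle wells.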

P94_40 = assay: as above; conditions: P. falciparum in erythrocytes, SYBR Green DNA, 72 h; series mostly up to 28.7 µM
Outline: as §1

PAD = assay: as above; conditions: P. falciparum in erythrocytes, SYBR Green DNA, 72 h; series mostly up to 28.7 µM
Outline: as §1

PC15 = assay: as above; conditions: P. falciparum in erythrocytes, SYBR Green DNA, 72 h; series mostly up to 28.7 µM
Outline: as §1

PC26 = assay: as above; conditions: P. falciparum in erythrocytes, SYBR Green DNA, 72 h; series mostly up to 28.7 µM
Outline: as §1

PC49 = assay: as above; conditions: P. falciparum in erythrocytes, SYBR Green DNA, 72 h; series mostly up to 28.7 µM
Outline: as §1

SC27B = assay: as above; conditions: P. falciparum in erythrocytes, SYBR Green DNA, 72 h; series mostly up to 28.7 µM
Outline: as §1

TAB109 = assay: as above; conditions: P. falciparum in erythrocytes, SYBR Green DNA, 72 h; series mostly up to 28.7 µM
Outline: as §1

TAB113 = assay: as above; conditions: P. falciparum in erythrocytes, SYBR Green DNA, 72 h; series mostly up to 28.7 µM
Outline: as §1

TAB165 = assay: as above; conditions: P. falciparum in erythrocytes, SYBR Green DNA, 72 h; series mostly up to 28.7 µM
Outline: as §1

W2 = assay: as above; conditions: P. falciparum in erythrocytes, SYBR Green DNA, 72 h; series mostly up to 28.7 µM
Outline: as §1

CRL-7250 = normal cell line; assay: Cytotoxic Profiling of Annotated Libraries Using Quantitative High-Throughput Screening (AID 1296008); conditions: Five cell lines viability, CellTiter-Glo ATP luminescence, 48-72 h; hits give low values; as to max response: % is scaled to controls: 0 for no effect and ±100 for the full control effect
Outline: (§2)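 Cells exposed to compounds for 48 or 72 hr at 37 degrees Celsius. Viability read as ATP-coupled luminescence with CellTiter-Glo after 10 min at room temperature.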

HEK293 = assay: as above; conditions: Five cell lines viability, CellTiter-Glo ATP luminescence, 48-72 h; hits give low values
Outline: as §2

HaCat = assay: as above; conditions: Five cell lines viability, CellTiter-Glo ATP luminescence, 48-72 h; hits give low values
Outline: as §2

KB-3-1 = assay: as above; conditions: Five cell lines viability, CellTiter-Glo ATP luminescence, 48-72 h, hits give low values
Outline: as §2

NIH3T3 = assay: as above; conditions: Five cell lines viability, CellTiter-Glo ATP luminescence, 48-72 h; hits give low values
Outline: as §2

HEK293T = assay: qHTS assay to identify novel small-molecules to repurpose for Merkel cell carcinoma treatment (AID 1296009); conditions: MCC and control cell lines, CellTiter-Glo viability, 72 h; at 44.8 µM (top of the series) unless noted
Outline: (§3)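 CellTiter-Glo luminescence after 72 hr compound exposure at 37 degree celsius gave cell viability. Libraries NPC and MIPE were run as 8- and 11-point dose responses; RLUs normalized to DMSO (negative) and no-cell (cytotoxicity) controls.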

MCC-13 = assay: as above; conditions: MCC and control cell lines, CellTiter-Glo viability, 72 h; series mostly up to 46 µM
Outline: as §3

MCC-26 = assay: as above; conditions: MCC and control cell lines, CellTiter-Glo viability, 72 h; series mostly up to 46 µM
Outline: as §3
Also: nearly all actives have a fitted effect of over 60% in size.

O=C(O)CCCc1ccccc1
inactive: Potency (P93_24) | Potency (P94_40) | Potency (PAD) | Potency (PC15) | Potency (PC26) | Potency (PC49) | Potency (SC27B) | Potency (TAB109) | Potency (TAB113) | Potency (TAB165) | Potency (W2) | max response (CRL-7250) 1.18% | outcome (HEK293) | max response (HaCat) 2.59% | max response (KB-3-1) 18.7% | max response (NIH3T3) -2.38% | outcome (HEK293T) | outcome (MCC-13) | outcome (MCC-26)

CCCCCCCCCCCCCCCCN
inactive: Potency (P93_24) | Potency (P94_40) | Potency (PAD) | Potency (PC15) | Potency (PC26) | Potency (PC49) | Potency (SC27B) | Potency (TAB109) | Potency (TAB165) | Potency (W2) | max response (CRL-7250) -3.5% | outcome (HEK293) | max response (HaCat) -13.8% | max response (KB-3-1) 5.46% | max response (NIH3T3) -1.53% | outcome (HEK293T) | outcome (MCC-13) | outcome (MCC-26)

CC(=O)Nc1ccc(OCCOCCOc2ccc(NC(C)=O)cc2)cc1
inactive: Potency (P93_24) | Potency (P94_40) | Potency (PAD) | Potency (PC15) | Potency (PC26) | Potency (PC49) | Potency (SC27B) | Potency (TAB109) | Potency (TAB113) | Potency (TAB165) | Potency (W2) | max response (CRL-7250) 0.416% | outcome (HEK293) | max response (HaCat) 3.25% | max response (KB-3-1) -2.03% | max response (NIH3T3) 4.13% | outcome (HEK293T) | outcome (MCC-13) | outcome (MCC-26)

NS(=O)(=O)c1cc(-c2nn[nH]n2)c(NCc2cccs2)cc1Cl
inactive: Potency (P93_24) | Potency (P94_40) | Potency (PAD) | Potency (PC15) | Potency (PC26) | Potency (PC49) | Potency (SC27B) | Potency (TAB109) | Potency (TAB113) | Potency (TAB165) | Potency (W2) | max response (CRL-7250) 1.54% | outcome (HEK293) | max response (HaCat) -8.31% | max response (KB-3-1) -9.88% | max response (NIH3T3) -0.0304% | outcome (HEK293T) | outcome (MCC-13) | outcome (MCC-26)

CN[C@@H]1[C@@H](O)[C@@H](O[C@@H]2[C@H](O)[C@H](O[C@H]3OC(CN)=CC[C@H]3N)[C@@H](N)C[C@H]2N)OCC1(C)O (some centres undefined)
inactive: max response (CRL-7250) 2.42% | max response (HEK293) 4.89% | max response (HaCat) 1.23% | max response (KB-3-1) 25.6% | max response (NIH3T3) 2.74% | outcome (MCC-13)

O=C(O)C(S)C(S)C(=O)O (centres undefined)
inactive: max response (CRL-7250) -6.2% | max response (HEK293) -7.93% | max response (HaCat) 3.59% | max response (KB-3-1) -23% | outcome (NIH3T3) | outcome (MCC-13) | outcome (MCC-26)

O=C(O)/C=C/c1ccc(Cn2ccnc2)cc1
inactive: max response (CRL-7250) -1.04% | max response (HEK293) -1.65% | max response (HaCat) 4.76% | max response (KB-3-1) 2.2% | outcome (NIH3T3) | outcome (MCC-13) | outcome (MCC-26)

OC[C@@H](O)[C@@H](O)[C@H](O)[C@H](O)CO
inactive: Potency (P93_24) | Potency (P94_40) | Potency (PAD) | Potency (PC15) | Potency (PC26) | Potency (PC49) | Potency (SC27B) | Potency (TAB109) | Potency (TAB113) | Potency (TAB165) | Potency (W2) | max response (CRL-7250) -5.84% | outcome (HEK293) | max response (HaCat) 0.927% | max response (KB-3-1) 5.16% | max response (NIH3T3) -8.98% | outcome (HEK293T) | outcome (MCC-13) | outcome (MCC-26)
